Screens (PubChem BioAssay)
Sampled rows, rich in hits. Any-hit rate of the full collection: about 2.7%.
MPTP block = inhibitors of mitochondrial permeability transition pore. hit rate 1.4% among 360,000. AID 602449. inhibition, % at 10 µM. isolated mouse mitochondria, Ca2+ swelling absorbance, 30 min;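 active = inhibition of 50% or more, scaled per plate between neutral and stimulator controls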;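 also: 0% = DMSO wells given calcium and 100% = 1 mM EGTA wells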
aDG glyco act = alpha-DG glycosylation activation; Pro5-aDG cells, alpha-DG glycosylation AlphaScreen (IIH6); 0% Pro5, 100% B10-LARGE cell signal; activation, % at 10 µM; hit rate 0.22% among 360,000; AID 624168;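 active = activation of at least 8% versus controls, or a plate z-score of at least 8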;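 also: Pro5 are CHO cells carrying HIG-tagged alpha-DG that lacks glycosylation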
H9c2 TAG inh = triacylglycerol accumulation inhibition | H9c2 cells, Nile Red lipid (TAG) fluorescence; cells loaded with 200 µM oleic acid | hit rate 0.66% among 230,000 | inhibition, % at 12.5 µM;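 active = pattern-corrected inhibition of lipid staining of at least 50% with the nuclear-stain viability signal not falling by more than 50%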;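 also: 0% = DMSO wells and 100% = triacsin C control wells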
NadD inh = inhibitors of Staphylococcus aureus NadD | purified NadD enzyme, colorimetric absorbance read-out | hit rate 0.78% among 360,000 | inhibition, % at 20 µM; in the data active = inhibition above about 26%
An asterisk follows results filed as active; . = not tested or not shown; ! = not active in a repeat.

SMILES	MPTP block	aDG glyco act	H9c2 TAG inh	NadD inh
OCCCCc1nccc2c1[nH]c1ccccc12	1.0	-0.1	.	-6.6
Cc1oc(-c2ccccc2F)nc1CS(=O)CC(=O)NCc1ccc(F)cc1 (configuration not stated)	1.5	1.6	8.3	1.6
CC1CN(S(=O)(=O)c2cc(C(=O)NC(C)c3cccnc3)ccc2Cl)CC(C)O1 (configuration not stated)	-1.1	0.2	-4.1	-2.7
CC(CCc1ccccc1)NC(=O)CCNC(=O)c1ccccc1Cl (configuration not stated)	0.9	0.9	9.6	-3.4
CCN(C(=O)COc1ccc2ccc(=O)oc2c1)C1CCCCC1	0.3	0.0	16.5	3.9
O=C(COC(=O)c1cnccn1)NC1CCCc2ccccc21 (configuration not stated)	-0.1	-0.2	3.5	1.6
Oc1cccc2cc(Nc3ccccc3)cnc12	2.4	1.0	68.9*	-2.7
CCOc1ccc2nc(-c3ccccc3)[nH]c2c1	2.4	-0.2	50.3*	-3.9
Cc1cccc(C)c1-n1nnnc1C1c2ccccc2C(=O)N1CCOc1ccccc1 (configuration not stated)	0.7	-0.1	.	-12.4
Nc1[nH]n2c(=O)c3c(nc2c1N=Nc1ccc(Cl)cc1)CCCC3	4.8	0.4	-5.3	31.8*
CCc1nnc(NC(=O)CCC(=O)NC2CCCC2)s1	-0.7	0.0	.	-1.3
COc1ccc(/C=C/C(=O)c2cc(F)ccc2OC(=O)c2ccccc2)cc1OC	-0.3	-0.4	80.4*	-1.4
CCN1CCN(c2cc(N3CCN(C(=O)c4ccco4)CC3)c3c4c(onc24)-c2ccccc2C3=O)CC1	2.0	-0.6	.	44.8*
COCCCC1CCN(C(=O)C2CCC(=O)N(Cc3ccccc3F)C2)CC1 (configuration not stated)	-0.5	0.3	-9.9	1.5
Cc1cc(/C=N/NC(=O)Cn2c3ccccc3c(=O)c3ccccc32)c(C)n1-c1ccccc1	-1.2	0.3	.	44.9*
OC(c1ccc(F)c(F)c1)c1nc(-c2cccc3cccnc23)cs1 (configuration not stated)	1.1	0.0	-5.4	-1.0
Cc1ccc(NC(=O)CN2C(=O)S/C(=C/c3ccc(-c4cc(C(=O)O)ccc4C)o3)C2=O)cc1C	3.3	0.1	.	50.3*
O=C(Nc1ccc(Cl)cc1)C1C2CCCCC21 (configuration not stated)	1.5	-0.1	3.3	-1.0
O=c1c(Cl)c(Cl)cnn1-c1ccccc1	0.4	-0.1	72.0*	2.3
O=C(O)c1cc(-c2ccc(Cl)c(Cl)c2)n(-c2ccc(F)cc2)n1	0.7	0.0	.	5.7
CC(O)CN1CCN(C(=O)CN2C(=O)NC(c3ccccc3)(c3ccccc3)C2=O)CC1 (configuration not stated)	-0.1	0.0	.	5.0
CC(=O)C1=CCC(c2ccc(Cl)c(Cl)c2)N(S(=O)(=O)c2ccc(C)cc2)C1 (configuration not stated)	-1.4	0.1	.	-2.6
COc1ccccc1NS(=O)(=O)c1cc([N+](=O)[O-])ccc1N/N=C/c1sc(N2CCOCC2)nc1-c1ccccc1	15.9	-0.6	.	36.6*
CCOc1ccccc1NC(=O)CCC(=O)O	-0.1	-0.3	.	-3.6
CCn1c(C)cc(/C=C2\NC(=O)N(CC(=O)Nc3cccc(C)c3)C2=O)c1C	0.8	-0.7	6.6	43.3*
CC(=O)c1cnc2nc(SCc3ccc(Cl)cc3)nn2c1C	0.1	1.1	6.6	-6.1
N#Cc1c(N2CCCC(O)C2)nc(N)c2c(N)nc3c(c12)CC(=O)N3C12CC3CC(CC(C3)C1)C2 (configuration not stated)	-2.8	-0.5	-47.2	56.9*
Cc1cn(-c2cc(C(=O)Nc3ccc(C)c(NC(=O)C(=O)c4c[nH]c5ccccc45)c3)cc(C(F)(F)F)c2)cn1	1.9	0.2	123.5*!	6.8
